This note sets out measurements from PubChem BioAssay AID504873 (The Scripps Research Institute Molecular Screening Center, 2011).

The target in this assay is Sphingosine 1-phosphate receptor 2 (Homo sapiens) (UniProt O95136). Kind of assay: S1P2 receptor agonists, human, late-stage follow-up, counter-screen for S1P4 agonist project, cell-based, fluorescence, set 2 (AID 504873). Background: A counterscreen serves to expose hits that act by an unwanted route or on another target.

Potency and affinity values are given separately. The source made the active and inactive calls. Where a call stands in place of a potency, no number is given. How the calls were made is not given here.

Sequence of Sphingosine 1-phosphate receptor 2 (Homo sapiens) (O95136 whole entry, looked up): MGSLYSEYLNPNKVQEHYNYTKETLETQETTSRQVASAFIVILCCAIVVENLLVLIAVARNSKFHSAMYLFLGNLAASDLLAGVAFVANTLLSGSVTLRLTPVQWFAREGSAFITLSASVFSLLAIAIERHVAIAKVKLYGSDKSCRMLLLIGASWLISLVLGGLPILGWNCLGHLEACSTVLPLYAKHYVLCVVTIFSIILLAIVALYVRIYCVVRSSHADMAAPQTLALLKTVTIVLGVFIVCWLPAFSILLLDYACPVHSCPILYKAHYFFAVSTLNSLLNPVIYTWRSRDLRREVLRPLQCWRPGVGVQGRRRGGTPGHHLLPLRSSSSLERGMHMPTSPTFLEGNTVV

Consider `CC/N=C1/SC(=Cc2cc(C)n(Cc3ccccc3OC)c2C)C(=O)N1CC`, for which the outcome was inactive.
